Screening results deposited in PubChem by Sanford-Burnham Center for Chemical Genomics.
An excerpt weighted towards active compounds, which were near 1.8% of everything screened.
UBC9 SUMO inh: blocks human SUMOylation mediated by UBC9; P63279; HTRF SUMOylation assay, SAE1/SAE2 + UBC9, in vitro; inhibition, % at 35 µM; hit rate 0.36% among 290,000; AID 2006; in the data active = inhibition above about 50%, passing the limit was not always enough
pCIP destab: compounds decreasing mouse p/CIP protein stability; F442A p/CIP-EGFP cells, EGFP fluorescence, 16 h; hit rate 0.01% among 290,000; decrease of EGFP signal, % at 10 µM;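 active = EGFP signal decrease of at least 30% at 10 µM or well 3 SD below plate mean, unless failing retest; inactive = the rest, including hits failing retest or dose response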
Target sequence (Q05BA5 1-1403): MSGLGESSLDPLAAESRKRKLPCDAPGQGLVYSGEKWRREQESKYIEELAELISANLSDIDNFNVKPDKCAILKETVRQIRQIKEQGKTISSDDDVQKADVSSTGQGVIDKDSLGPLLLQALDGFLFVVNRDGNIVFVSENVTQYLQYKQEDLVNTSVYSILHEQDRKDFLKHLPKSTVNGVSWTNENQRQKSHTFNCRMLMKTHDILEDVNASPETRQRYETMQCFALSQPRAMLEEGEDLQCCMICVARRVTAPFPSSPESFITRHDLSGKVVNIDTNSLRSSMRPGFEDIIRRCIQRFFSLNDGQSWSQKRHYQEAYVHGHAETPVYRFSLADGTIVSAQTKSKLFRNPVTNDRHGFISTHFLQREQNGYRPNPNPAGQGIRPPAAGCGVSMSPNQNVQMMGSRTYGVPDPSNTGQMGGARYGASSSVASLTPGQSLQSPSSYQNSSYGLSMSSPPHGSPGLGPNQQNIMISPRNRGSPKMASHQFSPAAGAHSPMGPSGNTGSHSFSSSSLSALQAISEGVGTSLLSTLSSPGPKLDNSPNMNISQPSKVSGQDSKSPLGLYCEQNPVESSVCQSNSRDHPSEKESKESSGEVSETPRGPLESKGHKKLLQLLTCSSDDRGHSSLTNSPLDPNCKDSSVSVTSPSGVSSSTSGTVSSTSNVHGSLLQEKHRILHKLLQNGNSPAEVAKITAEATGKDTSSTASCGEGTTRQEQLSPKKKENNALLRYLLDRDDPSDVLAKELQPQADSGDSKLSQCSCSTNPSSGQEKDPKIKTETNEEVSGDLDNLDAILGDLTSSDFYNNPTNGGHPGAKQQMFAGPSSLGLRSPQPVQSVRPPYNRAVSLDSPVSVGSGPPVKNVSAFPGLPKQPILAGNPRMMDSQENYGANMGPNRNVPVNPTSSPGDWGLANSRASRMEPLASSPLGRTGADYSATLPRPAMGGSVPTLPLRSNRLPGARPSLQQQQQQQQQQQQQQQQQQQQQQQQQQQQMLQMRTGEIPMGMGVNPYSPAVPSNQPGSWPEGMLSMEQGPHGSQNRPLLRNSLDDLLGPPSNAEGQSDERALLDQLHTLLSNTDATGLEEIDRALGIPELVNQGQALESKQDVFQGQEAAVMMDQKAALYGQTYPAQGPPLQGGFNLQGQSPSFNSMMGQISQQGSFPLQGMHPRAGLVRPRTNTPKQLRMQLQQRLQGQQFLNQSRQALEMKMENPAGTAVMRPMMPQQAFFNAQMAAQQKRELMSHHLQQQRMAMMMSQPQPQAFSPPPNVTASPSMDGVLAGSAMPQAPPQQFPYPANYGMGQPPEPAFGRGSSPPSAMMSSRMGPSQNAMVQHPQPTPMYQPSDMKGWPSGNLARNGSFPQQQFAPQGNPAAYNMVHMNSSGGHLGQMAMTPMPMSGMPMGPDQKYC
NadD block: inhibitors of Staphylococcus aureus NadD | purified NadD enzyme, colorimetric absorbance read-out | inhibition, % at 20 µM | hit rate 0.78% among 360,000; in the data active = inhibition above about 26%
PHOSPHO1 inh: blocks human PHOSPHO1 phosphatase activity | recombinant PHOSPHO1, absorbance phosphatase assay | hit rate 1.1% among 290,000 | Q8TCT1 | inhibition, % at 13.3 µM; in the data active = inhibition above about 60%
NadD conf: confirmation of Staphylococcus aureus NadD inhibitors | shares compounds with NadD block | purified S. aureus NadD, colorimetric enzyme assay | inhibition, % at 20 µM | hit rate 13% among 2,000; in the data active = inhibition mostly above about 42%, no sharp cut-off; inactive = mostly below about 42%
Starred values were filed as active, the others as inactive; . = no result shown.

SMILES	UBC9 SUMO inh	pCIP destab	NadD block	PHOSPHO1 inh	NadD conf
Cc1ccc(Cl)cc1Nc1nc(-c2sc(NC(=O)c3ccco3)nc2C)cs1	31.1	2.1	36.0*	41.6	14.9
CSc1nnc(-c2ccccc2N=Cc2c(C)[nH]n(-c3ccc4ccccc4c3)c2=O)c(=O)[nH]1	22.8	-9.5	28.6	-38.0	.
CCOc1ccc(C2C(C#N)=C(N)N(N(C)C)C3=C2C(=O)CC(C)(C)C3)cc1 (centres undefined)	13.8	1.4	-4.2	40.4	.
O=C1Nc2ccccc2C1=Nc1ccc(S(=O)(=O)Nc2nccs2)cc1	11.3	4.3	53.8*	46.3	74.0*
O=C(NCc1ccccc1F)C(=O)NCC1OCCCN1S(=O)(=O)c1cccs1 (centres undefined)	6.9	-19.9	0.7	75.4*	.
CCC(C)c1ccc(C2C3=C(Nc4nc(N)[nH]c(=O)c42)c2ccccc2C3=O)cc1 (centres undefined)	13.9	5.3	37.1*	50.8	11.1
COc1cccc(N(C(=O)c2ccco2)c2nc(-c3sc(NC(=O)c4ccco4)nc3C)cs2)c1	-16.4	-6.2	35.9*	-18.6	46.0
O=C(COc1ncnc2ccc(Br)cc12)NCc1ccco1	3.0	1.9	-0.2	34.7	.
O=C1CCCC[C@@H](CO)[C@H](O)C[C@H](c2ccccc2)O1	.	.	4.2	.	.
COc1ccc(S(=O)(=O)N2CCCCC2)cc1NC(=O)CN(Cc1ccco1)Cc1ccco1	.	.	5.2	.	.
OCC[C@@H]1C[C@@H](O)[C@H](O)[C@]2(Cc3ccccc3O2)O1	12.8	3.0	-3.5	20.2	.
COc1ccc(NC(=O)CSc2nnc(-c3ccco3)c(-c3ccco3)n2)cc1OC	18.3	1.7	-0.9	24.0	.
COCCn1c(C)cc(C2=NNC(=Nc3ccc(Cl)cc3Cl)SC2)c1C	-14.3	-6.9	35.6*	45.9	3.1
O=C(C1=C(O)C(=O)N(c2nc3ccc(Cl)cc3s2)C1c1ccco1)c1ccco1 (centres undefined)	.	.	55.5*	.	51.1*
O=C(O)/C=C/c1ccc(O)c(O)c1	-21.6	-13.0	3.4	-1.4	.
N#C/C(=C\c1coc2ccc(O)cc2c1=O)C(=O)Nc1nc2ccccc2s1	4.5	-31.3	30.4*	-64.2	41.6
COCCn1c(=NC(=O)c2sc3ccccc3c2Cl)sc2cc(S(N)(=O)=O)ccc21	12.9	-9.0	29.3*	0.3	17.3
COC(=O)c1c(NC(=O)c2ccc(C)c(S(=O)(=O)Nc3ccccc3C)c2)sc2c1CCCC2	11.4	0.3	21.8*	18.6	-7.2
COc1ccc(-c2csc(C(O)c3ccc(F)cc3)n2)cn1 (centres undefined)	.	.	2.8	.	.
COc1ccccc1/C=C/C=C1N=C(/C=C/c2ccc(Cl)cc2)OC/1=O	2.9	-6.6	31.9*	0.7	-2.6
COc1ccc(CCN2C(=O)NC(NS(=O)(=O)c3ccc(N)cc3)(C(F)(F)F)C2=O)cc1OC (centres undefined)	10.0	10.9	-0.9	4.9	.
O=C(Nc1nc(-c2cccc3ccccc23)cs1)c1ccc2c(c1)S(=O)(=O)c1ccccc1C2=O	27.3	-12.5	28.6	34.9	.
Cn1c(=O)c(C(=O)CN2CCc3ccccc32)c(N)n(Cc2ccccc2)c1=O	-3.8	-0.7	62.5*	-16.4	15.4
COc1cc(C2c3c(c(C)c(C)oc3=O)Oc3c(C)c(C)oc(=O)c32)ccc1OS(=O)(=O)c1ccc(C)cc1	.	.	32.0*	.	1.5
CC(C)c1ccc(NC(=O)COc2ccc(S(=O)(=O)N3CCOCC3)cc2)cc1	1.1	-10.3	45.5*	-13.8	0.6
SMILES	UBC9 SUMO inh	pCIP destab	NadD block	PHOSPHO1 inh	NadD conf
O=C(Nc1ccccc1N1CCCC1)c1cccc(-c2cc3ccccc3oc2=O)c1	11.2	0.2	21.5	8.7	.
CN(C)C(=O)c1cnc(Cc2c[nH]c3ccccc23)c(I)c1	.	.	1.7	.	.
COc1ccc(C)cc1Nc1nc(-c2c[nH]c3ccccc23)cs1	-4.2	-5.3	39.3*	-14.7	36.4
Cc1c(-c2cccc(Cl)c2)nc2ccccc2c1C(=O)OC/C(O)=C(\C#N)c1nc2ccccc2[nH]1	36.6	-7.6	70.2*	24.6	-1.3
Cc1ccc(S(=O)(=O)N2CCN(C(=O)c3ccccc3)CC2)c(C)c1NS(C)(=O)=O	5.0	-14.9	-8.3	22.6	.
O=S(=O)(c1cccs1)N1CCN(c2ccccc2)CC1	8.2	-7.3	-8.1	18.4	.
CC(C)Cn1c(N)c(C(=O)COC(=O)c2cc(C3CC3)nc3ccccc23)c(=O)n(C)c1=O	-21.7	9.7	.	3.5	.
CC1CN(S(=O)(=O)c2cccc(C(=O)OCC(=O)c3cccs3)c2)CC(C)O1 (centres undefined)	37.0	-11.4	2.5	-19.9	.
Cc1cc(Br)c2nc(-c3ccccc3)c(Cc3cccc(Cl)c3)n2c1	.	.	31.4*	.	16.8
C/C=C\C=C/C(=O)Nc1cccc(C2=NOC3(C2)C[C@@H](C(N)=O)N(C(=O)COc2ccc(Cl)cc2)C3)c1 (some centres undefined)	16.4	-16.1	38.3*	17.7	61.6*
O=C(CSc1ccccc1)NCc1ccccn1	2.0	1.3	2.1	-6.0	.
Cc1ccc(NC(=O)COc2ccc(/C=C3/SC(=Nc4ccccc4)N(Cc4cccnc4)C3=O)cc2)cc1	6.4	-8.2	40.1*	1.7	3.0
CC1=C(C#N)C(=O)NC(=O)/C1=C\c1ccc(-c2ccc(C)cc2[N+](=O)[O-])o1	.	-10.2	4.1	16.5	.
CC(C)CC(C(=O)Nc1oc(-c2ccco2)c(-c2ccco2)c1C#N)N1C(=O)c2ccccc2C1=O (centres undefined)	32.9	-3.5	48.0*	38.9	46.7*
CCOC(=O)c1sc(NC(=O)c2cc3n(n2)C(C(F)(F)F)CC(c2cccs2)N3)c(C(=O)OCC)c1C (centres undefined)	-9.9	8.8	29.7*	-4.6	2.8
COc1ccc(-c2[nH]ncc2CN2CCCCCCC2)c(OC)c1	15.7	-7.1	29.8*	49.8	15.0
O=C(Nc1ccc2c(c1)OCO2)c1csc([C@@H]2O[C@H](CO)[C@H](O)[C@H](O)[C@H]2O)n1	.	.	0.2	.	.
COCc1ccc(O)c2ncccc12	-17.5	-5.4	-0.4	7.2	.
Cc1ccccc1[C@H](NC1c2ccccc2C=Cc2ccccc21)P(=O)(c1ccccc1)c1ccccc1	.	.	31.4*	.	37.8
Cc1ccc(NC(=O)CC2S/C(=N/N=C/C=C/c3ccccc3)NC2=O)cc1Cl (centres undefined)	-9.1	1.6	32.3*	1.7	7.4
CCN1CCc2c(sc3c2c(NCc2ccco2)nc2nnnn23)C1	19.0	-4.6	37.7*	39.6	8.2
Cc1cccc(C)c1-n1nnnc1C1(C)CCC(=O)N1CCc1ccc(O)cc1 (centres undefined)	.	.	-9.5	.	.
CCOC(=O)c1cc2c(c(-c3cccc(C#Cc4ccc(OC)c(OC)c4)c3)n1)[C@@H](CCO)N(S(=O)C(C)(C)C)C2 (some centres undefined)	.	.	1.4	.	.
CCC(C)Sc1cccc(-c2nc3ccc(C)cn3c2NCc2ccccc2)c1 (centres undefined)	.	.	8.9	.	.
